# Compound activity as filed in PubChem.
# HTT prom inh: HTT promoter inhibition. Potency, µM (highest dose often 57.5 µM), without a hit: top-dose activity change, negative = inhibition, hits mostly inhibitors. 48,000 compounds, 0.93% hits. HEK293 HTT promoter firefly luciferase reporter, 24 h. AID 1508623; also: potency is read from the fitted curve at half-maximal effect; nearly all actives have a fitted effect of over 50% in size
#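 HEK293 Fluc reporter, 2,500 cells/well, 24 h pre-culture; cpds up to 57.5 uM final, 24 h 37 degrees C; Dual-Glo, 10 min RT; normalized vehicle = 0%, zero RLU = -100%.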
# HTT-AS promoter: HTT-AS promoter activation; HEK293 HTT-AS promoter firefly luciferase reporter, 24 h; response scale: percent change from vehicle, -100% = no light; Potency, µM (series often up to 57.5 µM), for the others: top-dose activity change, positive = activation, usual class: activators; 48,000 compounds, 0.24% hits; AID 1508624; also: potency is read from the fitted curve at half-maximal effect; nearly all actives have a fitted effect of over 55% in size
#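 Firefly luciferase readout (Dual-Glo, 10 min RT) after 24 h, 37 °C compound exposure (final up to 57.5 uM) of HEK293 reporter cells cultured 24 h beforehand; PTC124 at 50 uM final as control inhibitor; activity scaled vehicle 0%, zero RLU -100%.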
# NTMT1 inh: blocks human N-terminal methyltransferase 1 activity. Q9BV86. NTMT1 MTase-Glo SAH luminescence, purified enzyme. Potency, µM (series often up to 114 µM), inactives show at the top dose activity change, negative = inhibition, usual class: inhibitors. 59,000 compounds, 2.5% hits. AID 1645870;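 also: potency is read from the fitted curve at half-maximal effect; plate controls were DMSO vehicle for no effect and no enzyme for full effect; nearly all actives have a fitted effect of over 65% in size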
# Target sequence (Q9BV86 whole entry, looked up): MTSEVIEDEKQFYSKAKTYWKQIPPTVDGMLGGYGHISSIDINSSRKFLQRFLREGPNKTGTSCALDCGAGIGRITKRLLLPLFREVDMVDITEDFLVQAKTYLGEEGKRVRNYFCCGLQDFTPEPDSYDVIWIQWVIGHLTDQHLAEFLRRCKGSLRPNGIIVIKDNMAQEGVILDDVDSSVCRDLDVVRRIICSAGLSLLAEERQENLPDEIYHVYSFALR
# DRV1 agonist: GPR32 (DRV1) agonism, beta-arrestin recruitment. 48,000 compounds, 2.5% hits. O75388. activation, % at 76.9 µM. CHO-K1 GPR32 beta-arrestin PathHunter luminescence, 90 min; zero percent set by DMSO-only wells;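 active = activation of at least 60% and not above a set upper limit, about 1 call in 100 departs from these limits; inconclusive = activation of 40% to 60%, or above that upper limit; inactive = activation under 40%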; also: 0% is about no effect
# Target sequence (O75388 whole entry, looked up): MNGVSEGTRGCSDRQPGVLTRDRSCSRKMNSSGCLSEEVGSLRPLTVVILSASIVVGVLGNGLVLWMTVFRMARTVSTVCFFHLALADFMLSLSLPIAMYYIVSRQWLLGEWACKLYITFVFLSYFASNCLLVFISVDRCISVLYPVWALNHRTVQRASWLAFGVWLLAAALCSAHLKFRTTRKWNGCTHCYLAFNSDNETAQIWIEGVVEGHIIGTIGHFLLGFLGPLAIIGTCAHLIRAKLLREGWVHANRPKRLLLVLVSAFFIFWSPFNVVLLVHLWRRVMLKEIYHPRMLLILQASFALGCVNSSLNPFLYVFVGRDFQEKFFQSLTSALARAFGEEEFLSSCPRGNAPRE
#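 Cells are plated overnight, treated with compounds in DMSO for 90 minutes at 37 °C, and developed with PathHunter detection reagent for 1 hour before luminescence is read; signal reflects beta-arrestin binding to GPR32 in engineered CHO-K1 cells.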
# * = called active by the depositor; ? = inconclusive; · = no result given; ! = not confirmed by another sample; [ ] = dose if it differs, or a comment. In the library only some 4.6% were active in any assay of this set; here they are far more common. Unless noted, calls follow the shape of the dose curve; as a rule, active = well fitted curve in the direction sought with a large enough effect; inconclusive = small, poorly fitted or top-dose-only effect, or another doubt; inactive = no such curve, though single readings can be large; an effect the other way counts as inactive or inconclusive.
SMILES,HTT prom inh,HTT-AS promoter,NTMT1 inh,DRV1 agonist
CCCCCCCCCCCCCCCC[n+]1ccccc1,?,-58%,22µM*,12
COc1ccc(S(=O)(=O)N2CCC(n3c(C)nc4cccnc43)CC2)cc1Cl,·,·,·,70*
COc1ccc(Nc2c3c(nc4ccc(NC(=O)c5cc(Cl)ccc5OC)cc24)CCCC3)cc1OC,?,-95%,?,61*
CS(=O)c1ccc(-c2nc(-c3ccc(F)cc3)c(-c3ccncc3)[nH]2)cc1 (stereo not given),-9%[116 µM],-25%[116 µM],35µM*,·
Cc1ccc(O)c(NC(=O)c2ccc(Br)c(S(=O)(=O)N3CCCCC3)c2)c1,20µM*,-42%,-6%,-4
Cn1cc(-c2cc3n(n2)CCC(=O)N3CCCC(=O)Nc2ccccc2Cl)c2ccccc21,0%,-10%,1%,60*
O=C(CNC(=O)C1CCCCC1)OC(C(=O)c1ccccc1)c1ccccc1 (stereo not given),·,·,89µM*,·
CCOc1ccc(-c2cc(CCCC(=O)NCCc3ccc(Cl)cc3)no2)cc1,1.8µM*,-73%,?,1
CCOc1ccccc1CNCc1cccn1-c1nnc(N2CCN(c3ccccc3)CC2)s1,25µM*,-46%,-16%,48
Oc1c(I)cc(Cl)c2cccnc12,-12%,-5%,50µM*,?
CC(=O)O[C@@H]1CC2C(/C=C(\C)C(=O)[C@@]3(O)C[C@@H](C)[C@H](OC(=O)c4ccccc4)C3/C=C/1C)C2(C)C (stereo not given in full),·,·,6%[29.8 µM],·
COc1ccc(-c2c(C)c(C(=O)NN3CCCCC3)nn2-c2ccc(Cl)cc2Cl)cc1,·,·,2%[57.5 µM],·
Cc1cc(NC(=O)c2oc3c(c2C)-c2[nH]ncc2CC3)ccc1Br,68%,1.1µM*,-28%,-5
CCC1C(=O)OC23C=C[C@@H]4C(C(=O)O)=CO[C@H](O[C@@H]12)[C@@H]43 (stereo not given in full),·,·,17%[57.5 µM],·
Cc1ccc(NC(=O)c2cc(S(=O)(=O)N3CCC(C)CC3)cn2C)cc1Cl,-11%,-12%,89µM*,-1
[2H]C([2H])(Nc1nc(-c2ccccc2C([2H])(C([2H])([2H])[2H])C([2H])([2H])[2H])ncc1C)c1ccc(-n2ccnn2)cc1,·,·,11%,·
CN(C)C/C=C/C(=O)Nc1ccc(C(=O)Nc2cccc(Nc3ncc(Cl)c(-c4c[nH]c5ccccc45)n3)c2)cc1,·,·,50µM*!,·
CC(=O)Nc1cc(Oc2ccc3c(nc(Nc4ccc(F)cc4F)n3C)c2C)ccn1,·,·,18%,·
COc1cccc(CNS(=O)(=O)c2ccc3[nH]c4c(c3c2)CCCCC4)c1,?,-30%,?,65*
COc1ccc(S(=O)(=O)N2CCC(c3nnc(-c4ccccc4C)o3)CC2)c(OC)c1,?,-31%,0%,16
NC(=O)c1cccc2cn(-c3ccc([C@@H]4CCCNC4)cc3)nc12,12%,-1%,32µM*!,·
CC(C)(C)C(=O)N1CCN(c2cccc(Nc3nn4c(=O)c5ccccc5nc4s3)c2)CC1,·,·,5%,·
Cc1cc(C)cc(OCC(=O)Nc2ccc(-c3nc4ccccc4s3)cc2)c1,40%,?,12%,72*
CCOc1cccc(C(=O)Nc2ccc3oc(-c4ccncc4)nc3c2)c1,?,-25%,-1%,?
CC(C)CN(C[C@@H](O)[C@H](Cc1ccccc1)NC(=O)O[C@@H]1CO[C@H]2OCC[C@H]21)S(=O)(=O)c1ccc(N)cc1,·,·,3%[57.5 µM],·
SMILES,HTT prom inh,HTT-AS promoter,NTMT1 inh,DRV1 agonist
N[C@@H](Cc1ccc(O[S+](=O)([O-])c2cccc3cnccc23)cc1)C(=O)N1CCN(c2ccccc2)CC1,·,·,0%[57.5 µM],·
CCC(C(=O)Nc1cccc(C#N)c1)n1c(=O)c(-c2ccccc2NC(C)=O)nc2ccccc21 (stereo not given),?,-52%,4%,-40
COc1ccc(-c2csc(=Nc3ccccc3)n2CCO)cc1F,?,21%,-5%,96*
COCc1c(Cl)ccc2c1CC[C@H]2c1ncc[nH]1,·,·,3%[57.5 µM],·
Cc1ccc(Sc2ccc(N3CCC(C(=O)Nc4cc(C)cc(C)c4)CC3)nn2)cc1,2%,-12%,14%,?
CCOC(=O)c1c(NC(=O)COc2ccc(OC)cc2)sc(C(=O)N(CC)CC)c1C,11µM*,-58%,8%,-24
CCCCN(C)C(=O)C1CCCN(c2ncnc3onc(C)c23)C1 (stereo not given),1.8µM*,-45%,1%,40
CCOc1ccc(Cc2cc([C@@H]3O[C@H](CO)[C@@H](O)[C@H](O)[C@H]3O)ccc2Cl)cc1,·,·,13%,·
O=S(=O)(Nc1cccc(F)c1)c1ccc2[nH]c3c(c2c1)CCCCC3,?,12%[11.5 µM],-11%,62*
CC(=O)c1ccc(N2CCN(C(=O)Nc3ccc(C)cc3)CC2)cc1,?,-24%,-2%,2
CCCCN(c1ccccc1)S(=O)(=O)c1ccc2c(c1)CC(C)N2C(=O)C1CC1 (stereo not given),?,-38%,8%,-25
COc1cccc(CC(=O)Nc2ccc(-c3nc4ccccc4s3)cc2)c1,36%,?,-6%,?
Cc1cc(C)c(S(=O)(=O)NCCc2sc(-c3cccnc3)nc2C)c(C)c1,-26%,-20%,-4%,69*
O=S(=O)(Nc1nccs1)c1ccc(NCc2cc(Cl)ccc2O)cc1,·,·,3%,·
CC(=O)OC1/C(C)=C/C(=O)C(OC(C)=O)C(C)(C)/C=C/C(C)C(=O)C2(OC(C)=O)CC(C)C(OC(=O)c3ccccc3)C12 (stereo not given),·,·,-3%[12.6 µM],·
Cc1ccc(S(=O)(=O)Nc2cc(F)c(F)cc2C(=O)Nc2nc(-c3ccccc3)cs2)cc1,·,·,7%,·
Cc1ccccc1C(=O)N1CCc2cc(-c3nc(NC(=O)Cc4ccc5c(c4)OCCO5)sc3C)ccc21,·,·,-2%,·
COc1cccc(NC(=O)c2c(C)oc3nc(C)nc(N4CCCC4)c23)c1,-1%,-15%,89µM*,-11
Cc1cc(Cl)ccc1NC(=O)Cn1nc(C)c2c(C)n(-c3ccccc3)nc2c1=O,-19%,-23%,50µM*,-18
COc1ccccc1CNC(=O)c1ccc2nc(N3CCCCC3)sc2c1,?,-28%,?,6
CCc1ccc(NC(=O)c2oc3c(c2C)-c2[nH]ncc2CC3)cc1,80%,?,?,5
CC(=O)c1ccc(NC(=O)C2Cc3ccccc3N2C(=O)c2ccccc2)cc1 (stereo not given),-13%,4%,-67%,-9
CCOC(=O)c1ccc(N2C(=O)c3n[nH]c(-c4ccco4)c3C2c2ccc(OCC)cc2)cc1 (stereo not given),20µM*,-66%,20%,-25
CCN(CC)c1ccc(NS(=O)(=O)c2ccc(-c3coc(C)n3)cc2)c(C)c1,?,-31%,-9%,68*
CCCCCCC[N+](CC)(CC)CCCCc1ccc(Cl)cc1,?,-42%,?,87*
O=C(CSc1cn(CCNC(=O)c2c(F)cccc2F)c2ccccc12)Nc1ccccc1F,-8%,-10%,0%,66*
COc1cc(O)c(C(CC(=O)N2CCC(c3ccccc3)CC2)c2ccc3c(c2)OCO3)c(OC)c1 (stereo not given),·,·,3%,·
